The list is not random: actives were taken first. Their share in the collection is about 14%.
FBPA Giardia inh – qHTS Assay for Inhibitors of Fructose-1,6-bisphosphate Aldolase from Giardia Lamblia. Potency, µM (series often up to 59.6 µM), for inactives: at the highest dose activity, negative = inhibition, actives largely listed as inhibitors. purified Giardia FBPA. 0.71% of 290,000 active. A8B2U2. AID 2451, 2010; further: potency means the concentration at half of the fitted maximal effect; nearly all actives have a fitted effect of over 55% in size
Target sequence (A8B2U2 whole entry, looked up): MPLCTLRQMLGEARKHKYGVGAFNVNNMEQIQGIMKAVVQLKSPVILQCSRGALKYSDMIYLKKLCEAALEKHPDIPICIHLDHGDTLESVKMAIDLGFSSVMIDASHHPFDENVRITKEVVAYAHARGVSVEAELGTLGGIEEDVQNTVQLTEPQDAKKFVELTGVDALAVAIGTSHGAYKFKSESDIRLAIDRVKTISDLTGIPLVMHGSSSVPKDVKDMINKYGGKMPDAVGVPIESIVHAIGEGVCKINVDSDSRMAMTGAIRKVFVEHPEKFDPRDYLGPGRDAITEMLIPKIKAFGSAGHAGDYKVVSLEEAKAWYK
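Giardia FBPA (40 nM reagent) was preincubated 10 min at RT with compound (up to 57.5 uM final), then substrate plus GAPDH/TPI/NAD/arsenate coupling system with diaphorase/resazurin was added; resorufin fluorescence (525/598 nm) was read after 20 min.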
HCMV inh – qHTS Assay for inhibitors of the human cytomegalovirus (HCMV) | AID 1259415, 2018 | 4.5% of 410,000 active | activity change, negative = inhibition, % at 57.5 µM | HFF cells, HCMV-luciferase reporter, 72 h; stronger effect = lower value; in the data active means activity change below about -60%; inconclusive means no clear call, values can overlap the other calls; inactive means above about -39%
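Inhibition of viral replication was scored as loss of reporter luminescence in HFFs infected with HCMV-luciferase (MOI 1 PFU/cell) for 72 h; compounds tested at 2 doses, normalized to buffer and Salinomycin controls.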
Pf growth 96h – Primary qHTS for delayed death inhibitors of the malarial parasite plastid, 96 hour incubation. P. falciparum luciferase reporter growth, 96 h. Potency, µM (titrated, usually from 28.7 µM), for inactives: at the top dose activity change, negative = inhibition, usual class: inhibitors. 6.9% of 320,000 active. AID 504834, 2011; further: potency means the concentration at half of the fitted maximal effect
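Compounds incubated with erythrocytes infected by luciferase-expressing P. falciparum (2% hematocrit, 0.05% parasitemia final) for 96 hours, 37 C in 5% CO2. Growth inhibition scored as decreased luciferase luminescence.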
Sm TGR block – qHTS Assay for the Inhibitors of Schistosoma Mansoni Peroxiredoxins; Potency, µM (series often up to 114 µM), for the others: at the top dose activity change, negative = inhibition, actives largely listed as inhibitors; 3% of 360,000 active; purified TGR, DTNB reduction, TNB absorbance 405 nm; further: potency means the concentration at half of the fitted maximal effect; nearly all actives have a fitted effect of over 60% in size
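TGR 20 nM + NADPH 100 uM (dispensed conc.), cpd preinc 15 min RT; start with NADPH (500 uM addition) then DTNB (15 mM addition). Kinetic TNB absorbance, 405 nm filter. Four-parameter Hill fit across titration.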
Pf growth 48h – Primary qHTS for delayed death inhibitors of the malarial parasite plastid, 48 hour incubation. P. falciparum luciferase growth in erythrocytes, 48 h. Potency, µM (highest dose often 28.7 µM), for the others: at the top dose activity change, negative = inhibition, usual class: inhibitors. 5.9% of 310,000 active; further: potency means the concentration at half of the fitted maximal effect
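Cell-based growth assay: transgenic P. falciparum expressing firefly luciferase, cultured in red cells within RPMI 1640 containing 0.5% w/v Albumax, 24 mM bicarbonate and gentamycin. A drop in luciferase activity indicates inhibition.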
The depositor's hits bear a star; ? = inconclusive; . = no result shown; [ ] = another dose, or the depositor's remark. Unless noted, the call rests on the fitted dose curve; in most records, active means well fitted curve in the direction sought with a large enough effect; inconclusive means small, poorly fitted or top-dose-only effect, or another doubt; inactive means no such curve, though single readings can be large; an effect the other way counts as inactive or inconclusive. On the % scale 0 is the no-effect control and ±100 the full control effect.

SMILES | FBPA Giardia inh | HCMV inh | Pf growth 96h | Sm TGR block | Pf growth 48h
Cc1ccc(NC(=O)/C(C#N)=C/c2cc(C)n(-c3ccc(N4CCOCC4)c([N+](=O)[O-])c3)c2C)c(C)c1 | -1% | -7 | 12µM* | 0% | ?
Cc1cc(N2CCN(CC(O)C(F)(F)F)CC2)c2ccccc2n1 (stereo not drawn) | 2% | 14 | ? | -1% | -9%
COc1cccc(C(=O)N2c3nc(-c4ccco4)nn3C3(CCCCC3)[C@@H]3CCCC[C@@H]32)c1 | . | -64* | . | 7.9µM* | .
CCCCn1c(N)c(N(CC)C(=O)c2cc3c(s2)CCCCC3)c(=O)[nH]c1=O | . | -5 | 3% | 1% | 8%
Cc1oc(=O)c(NC(=O)c2ccccc2)cc1C(N)=O | -3% | 16 | ? | -1% | 0%
Cc1oc(-c2ccc(C(=O)Nc3cccc(C(F)(F)F)c3)cc2)nc1CSc1ccccc1 | . | -98* | . | 15% | .
Cc1c(-c2nc(-c3ccc4c(c3)[nH]c(=O)n4C)no2)cccc1[N+](=O)[O-] | . | -29 | . | 1% | .
Cc1ccc(NC(=O)c2c(C)oc3ccc(O)c(CN4CCOCC4)c23)c(C)c1 | . | 10 | . | 2% | .
CCOc1ccccc1-n1c(SCC(=O)Nc2ccccc2C(=O)O)nc2ccccc2c1=O | 10% | -81* | 72% | 15% | ?
Cc1cccnc1-n1c(CCN2C(=O)c3ccccc3C2=O)nc2ccccc2c1=O | 5% | -30 | 3.3µM* | 1% | ?
COC(=O)[C@@]12C[C@@H](CC(=O)N3CCSCC3)C(=O)N(CCc3ccc(OC)c(OC)c3)C1=CCC(C)(C)C2 | . | -27 | . | . | .
CCOc1ccc(/C=N/NC(=S)NC2CC3CCC2C3)cc1 (stereo not drawn) | 0% | ? | ? | 8% | ?
CC(=O)NS(=O)(=O)c1ccc(NC(=O)[C@@H]2CCCN2S(=O)(=O)c2ccc(Cl)cc2)cc1 | . | -3 | . | . | .
COc1ccc(C2(c3ccc(OC)cc3)NC(=O)N(CC(=O)Nc3ccc(OC)c(OC)c3)C2=O)cc1 | 11% | 37 | ? | 7% | 6.6µM*
CC(C)NC(=O)CN1CCN(C(=O)c2ccc3oc(CCCc4ccccc4)nc3c2)CC1 | . | 30 | 21% | ? | -29%
Cc1cnc(CNc2nc(-c3ccc(N(C)C)cc3)nc3ccccc23)cn1 | -12% | . | . | . | .
Cc1oc(=O)c(NC(=O)c2cccc(Cl)c2)cc1C(=O)c1ccccc1 | -19% | -84* | 49% | 4.5µM* | ?
O=C(CN(C1CCCCC1)S(=O)(=O)c1ccc(Cl)cc1)NCc1cccnc1 | 2% | 16 | -3% | 9% | ?
COc1ccc(CCn2c(=N)c(S(=O)(=O)c3ccc(C)cc3)cc3c(=O)n4ccccc4nc32)cc1 | . | ? | 3.7µM* | -4% | 5.2µM*
COCCNC(=O)/C(C#N)=C/c1ccc(SC)cc1 | 3% | -27 | -2% | -6% | -7%
Cc1nnsc1S(=O)c1ccc(Cl)c(Cl)c1 (stereo not drawn) | 1% | ? | 5.2µM* | ? | .
CC1(C)CN(c2ccccc2)C(=O)[C@H]1CC(=O)Nc1ccccc1 | . | -11 | . | . | .
Cc1nn(C)c(C(=O)NCc2ccc(Cl)cc2)c1Cl | 0% | -80* | 40% | 3% | 21%
COc1cc(CCCN2C(=O)C(=O)NC[C@@H]2c2ccccc2)cc(OC)c1OC | 1% | 7 | 5% | -3% | 5%
Cc1cc(Br)c2nc3c(c(C(=O)O)c2c1)CCCCC3 | 1% | -31 | 8.3µM* | 3% | -3%
SMILES | FBPA Giardia inh | HCMV inh | Pf growth 96h | Sm TGR block | Pf growth 48h
CCOc1cc2c(cc1OCC)CN(C(=O)c1cccc(S(=O)(=O)N3CCCC3)c1)CC2 | . | -23 | 10µM* | 1% | ?
CN1CC(=O)N2C(c3ccc(Cl)cc3)c3[nH]c4ccccc4c3C[C@H]2C1=O (stereo partly drawn) | 8% | 26 | 13µM* | -16% | 8.3µM*
Cc1cc(NC(=O)C(C)(C)Oc2ccc(Cl)cc2)cc(-c2nc3ncccc3o2)c1O | . | 0 | . | 1% | .
CCOC(=O)c1c(NC(=O)CN2C(=O)NC3(CCCCC3C)C2=O)sc(C)c1C (stereo not drawn) | -1% | 85 | ? | -17% | -20%
C[C@H]1CC[C@H]2C(=O)N3[C@H](c4ccccc4Br)[C@@H](C)CC[C@H]3C(=O)N2[C@@H]1c1ccccc1Br | 2% | . | 5.2µM* | -7% | ?
Cc1c(-c2ccccc2)c(=O)oc2cc(O)ccc12 | 4% | 0 | 11% | -27% | ?
Cc1ccc(-c2csc(N3CCC(NS(=O)(=O)c4ccc5c(c4)OCCO5)CC3)n2)cc1 | -8% | -85* | 9.3µM* | 10% | ?
CC(C)Nc1ncnc2c1ncn2[C@H]1CN(Cc2ccc(-c3ccccc3)cc2)C[C@@H](CO)O1 | . | -66* | . | . | .
C[C@]12c3[nH]c4ccc(Cl)cc4c3CCN1C(=O)[C@@H](CC(=O)NCc1cccc(C(F)(F)F)c1)C[C@@H]2C(=O)N1CCCCC1 | . | -104* | . | . | .
CC1(C)CC(=O)C(C=NCC(O)c2ccccc2)=C(O)C1 (stereo not drawn) | 8% | -7 | 7.4µM* | 1% | 5%
COc1ccc(NC(=S)NCCc2c[nH]c3ccccc23)cc1 | -1% | -24 | 20% | 4% | -31%
Cc1nn(-c2ccccc2)c(C)c1/C=N/NC(=O)CSc1nc2ccccc2c(=O)n1-c1ccc(Br)cc1 | 7% | -8 | 0% | 8% | -1%
O=C(CSc1ccc(-c2ccccn2)nn1)N1CCCC1 | ? | 3 | -10% | -7% | 20%
Cc1ccccc1C(=O)NN1C(=O)CSC1=S | -22% | 77 | -1% | 1% | -6%
O=C(NCCN1CCCC1)c1cccc(Cl)c1 | -6% | -17 | 38% | 9% | 8%
Cc1ccc(S(=O)(=O)NCCC(=O)Nc2ccncc2)cc1C | . | 2 | -12% | 1% | -4%
COc1ccc(OC)c(-c2nnc(-c3ccc(C)o3)o2)c1 | -2% | 84 | 183% | ? | 10µM*
COc1ccc(C(=O)N2CCCC(N3CCN(c4ccccc4OC)CC3)C2)c(OC)n1 (stereo not drawn) | -10% | -12 | -12% | 0% | -2%

Source: PubChem (National Center for Advancing Translational Sciences (NCATS))
